This excerpt belongs to a sample that is enriched for hits.
NS1 inh: blocks influenza NS1 protein function; Potency, µM (top dose mostly 46.1 µM), for inactives: at the top dose activity, positive = more growth; 0.4% of 270,000 active; AID 2326; calls by dose curve; also: potency is read from the fitted curve at half-maximal effect; actives are rising curves; nearly all actives have a fitted effect of over 50% in size
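Growth recovery, yeast-based: influenza A NS1 expressed in S. cerevisiae causes slow growth, and suppressors are detected by OD600. The parent strain without NS1 is used as positive control.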
AmpC detergent: AmpC beta-lactamase inhibition with detergent present; P00811; AmpC hydrolysis of nitrocefin, absorbance 480 nm, 0.01% Triton; Potency, µM (top dose mostly 114 µM), without a hit: at the top dose activity change, negative = inhibition, most hits filed as inhibitors; 0.041% of 370,000 active; AID 485294;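 also: potency is read from the fitted curve at half-maximal effect; 0% = no-compound wells and -100% = no-enzyme wells; nearly all actives have a fitted effect of over 25% in size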
Target sequence (P00811 whole entry, looked up): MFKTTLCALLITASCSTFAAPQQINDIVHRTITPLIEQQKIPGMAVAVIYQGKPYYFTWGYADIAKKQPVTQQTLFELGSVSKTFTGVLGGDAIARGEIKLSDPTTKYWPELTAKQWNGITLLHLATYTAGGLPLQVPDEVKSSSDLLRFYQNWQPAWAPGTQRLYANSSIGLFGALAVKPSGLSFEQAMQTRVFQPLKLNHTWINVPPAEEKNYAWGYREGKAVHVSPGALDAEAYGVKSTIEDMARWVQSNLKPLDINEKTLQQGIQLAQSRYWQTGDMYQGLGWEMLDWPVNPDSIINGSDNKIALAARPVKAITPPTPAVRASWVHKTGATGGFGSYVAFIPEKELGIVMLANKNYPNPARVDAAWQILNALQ
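20 mM phosphate pH 7.0 + 0.01% (detergent screen) or 0.0001% Triton X-100; 5.3 nM AmpC reagent; cpd preinc 15 min RT; nitrocefin (800 uM stock) to start; A480 q20 s × 4 min; Activity was normalised to no-enzyme and no-compound control wells.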
Shiga toxin inh: inhibitors of Shiga toxin in Vero cells; inhibition, % at 38.7 µM; AID 2315; Vero cells, Shiga toxin protein synthesis inhibition reporter; 9.2% of 290,000 active; in the data active = inhibition mostly above about 28%, no sharp cut-off; inactive = mostly below about 43%; also: 0% is about no effect
Cycloheximide cs: counter-screen for Shiga toxin inhibitors: cycloheximide protein synthesis inhibition | cell reporter, cycloheximide protein synthesis inhibition counterscreen | max response, % | 12% of 300,000 active; in the data active = max response mostly above about 13%, no sharp cut-off; inactive = mostly below about 14%; also: read at 38.3 µM for the half of the compounds with a filed dose; 0% is about no effect
AmpC no deterg: AmpC beta-lactamase inhibition without detergent; Potency, µM (highest dose often 57.1 µM), inactives show top-dose activity change, negative = inhibition, usual class: inhibitors; 0.52% of 330,000 active; AID 485341; AmpC nitrocefin hydrolysis, absorbance 480 nm, 0.0001% Triton; P00811;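 also: potency is read from the fitted curve at half-maximal effect; plate controls were no compound for no effect and no enzyme for full effect; nearly all actives have a fitted effect of over 20% in size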
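AmpC (5.3 nM in the dispensed reagent) in 20 mM phosphate pH 7.0 with 0.01% (detergent screen) or 0.0001% Triton X-100 was preincubated with compounds for 15 min at room temperature. Nitrocefin was then added from an 800 uM solution, and hydrolysis was followed at 480 nm.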
* = called active by the depositor; ? = inconclusive; / = no result shown. Unless noted, calls follow the shape of the dose curve; as a rule, active = well fitted curve in the direction sought with a large enough effect; inconclusive = small, poorly fitted or top-dose-only effect, or another doubt; inactive = no such curve, though single readings can be large; an effect the other way counts as inactive or inconclusive.

SMILES	NS1 inh	AmpC detergent	Shiga toxin inh	Cycloheximide cs	AmpC no deterg
Cc1ccc(NCC(=O)N/N=C/c2ccc(-c3cccc(C(F)(F)F)c3)o2)cc1	-3%	-11%	-7	-2	-39%
Nc1ccc2c(c1)sc1ccccc12	?	-17%	82*	58*	-1%
COc1ccccc1/C=C/C(=O)NNC(=O)c1cccs1	/	-2%	71*	26*	-19%
CCc1ccc(-c2[nH]nc3nc(-c4cc(OC)ccc4OC)cc(C(=O)O)c23)cc1	/	12%	/	/	/
O=C(NC1CCCCCC1)c1ccc2c(=O)n3c(nc2c1)CCCCC3	-49%	-8%	46	31*	12%
S=C(NN=C1C2CC3CC(C2)CC1C3)Nc1ccccc1	-9%	?	146*	53*	-12%
COc1ccc(-n2cc(C(=O)N(CCN(C)C)Cc3ccccc3)c3ccccc3c2=O)cc1	/	0%	/	/	/
CC(O)c1nc2ccccc2n1Cc1nnc(-c2ccc(Cl)cc2)o1 (configuration not stated)	-6%	?	28	21*	15%
CC(=O)c1c(C)[nH]c(C(=O)CSc2nc3ccc(C)cc3[nH]2)c1C	5%	-3%	16	8	-24%
O=C(COC(=O)CNC(=O)c1cccc([N+](=O)[O-])c1)Nc1ccccc1OC(F)F	2%	?	-11	0	3%
CCC(=O)N1CCc2cc(S(=O)(=O)N3CCN(c4ccccc4F)CC3)ccc21	/	20%	/	/	/
Cc1csc(=O)n1CC(=O)Nc1ccc(Cl)c(Cl)c1	/	/	/	/	-29%
CCOC(=O)CSc1ncnc2c1cnn2-c1ccc(Cl)cc1	1%	-15%	-18	-1	-13%
Cc1ccc(C)c(OCC(O)CN2CCC(Cc3ccccc3)CC2)c1 (configuration not stated)	-22%	4%	-2	-4	45%
Cc1ccc(/C=C/C(=O)NCCc2cccc(Cl)c2)o1	-65%	-7%	/	29*	-25%
CC1(C(=O)Nc2ccc3ccccc3c2)CC1(Br)Br (configuration not stated)	-8%	-4%	65*	29*	-33%
C/C(=N\NC(=O)Cc1cccn1C)c1cccc2ccccc12	12%	-1%	3	-5	-1%
CN(C)C=Nc1ncc2c([nH]c3ccccc32)c1C#N	-15%	9%	36	50*	68%
CN(Cc1c(F)cccc1Cl)C(=O)c1cnc2ccccc2n1	-7%	?	43	12*	-7%
Cc1ccccc1CNC(=O)c1ccc2[nH]c(C)c(C)c2c1	/	-2%	/	/	/
OCCNc1nc(Nc2cccc(O)c2)nc2ccccc12	9%	1%	13	-3	-40%
CCNc1nc(NC(C)C)nc(Oc2ccc(OCCOc3ccccc3)nn2)n1	1%	-14%	-16	-3	41%
O=C(c1ccccc1)c1c[nH]c2ccccc12	-38%	-16%	64*	35*	-18%
CCOC(=O)N1CCc2c(sc3c2c(=O)n(-c2ccc(F)cc2)c(=O)n3CC(=O)c2ccccc2)C1	/	7%	/	/	/
O=C(NNC(=O)c1ccc[nH]1)c1cccc(C(F)(F)F)c1	8%	-11%	8	-2	-11%
SMILES	NS1 inh	AmpC detergent	Shiga toxin inh	Cycloheximide cs	AmpC no deterg
Cc1ccc2c(c1)c1ncnc(N3CCC4(CC3)OCCO4)c1n2C	-48%	-6%	64*	33*	93%
Cc1cc(C(=O)OCC(=O)c2cccc([N+](=O)[O-])c2)c2ccccc2n1	4%	-14%	-12	-2	51%
Cc1c(C(C)(C)C)sc(=NC(=O)c2ccccc2O)n1C	-6%	4%	82*	38*	-24%
COc1ccc(C(=O)C[n+]2cccc(Br)c2)cc1	-1%	2%	33	9.7*	-22%
O=[N+]([O-])c1ccc(N/N=C/c2ccccc2O)cc1	-71%	0%	89*	65*	-43%
CCOC(=O)C1=CN(CC)S(=O)(=O)NC1c1cccc(OC)c1 (configuration not stated)	/	/	/	/	-5%
COc1cccc(NC(=O)C2CCCCC2)c1	-12%	-12%	44*	29*	-21%
Nc1cc[n+](CC(=O)c2ccccc2)cc1	10%	?	-4	-1	-12%
Cc1nn(C)cc1/C=N/NC(=O)c1ccc2c(c1)OCO2	2%	2%	26	16*	-14%
COc1ccc(Nc2ncccc2C(=O)Nc2ccccc2)cc1	-17%	14%	-3	7	-18%
CCOC(=O)N/N=C\c1ccc(OC(=O)c2ccc3c(c2)OCO3)cc1	/	-3%	35	42*	-12%
CCOC(=O)c1c(NC(=O)CSc2nnc(-c3c[nH]c4ccccc34)n2C)sc2c1CCCC2	-5%	-4%	-12	-3	3.5µM*
C/C(=N/N1CCN(Cc2cccc3ccccc23)CC1)c1ccco1	10%	-4%	17*	11	71%
Cc1ccc(NC(=O)c2ccc(NCCN)c([N+](=O)[O-])c2)cc1	11%	?	33*	20*	-26%
Cc1n[nH]c(=O)c2c(NC(=O)CSc3nc4ccccc4c(=O)n3C(C)C)oc(C)c12	19%	1%	-5	1	17%
CC(C)Oc1ccc(C(=O)N(Cc2ccco2)c2ccccn2)cc1	/	17%	/	/	/
CCC(=O)Nc1ccc2c(c1)OCCO2	-5%	1%	15	26	50%
COC(=O)c1ccc(COc2ccc(C)cc2[N+](=O)[O-])o1	-1%	-10%	77*	48*	-3%
Cc1ccn(C(=O)c2ccc(NC(=O)CC(C)C)cc2)n1	-7%	-7%	35	15*	-22%
N/C(=N\OC(=O)CCCc1ccccc1)c1ccc(Br)cc1	0%	4%	-23	11	-26%
O=C(N/N=C/c1ccc(OCc2ccccc2)cc1)c1ccncc1	-1%	-5%	81	13*	-6%
CCOc1cc(N2CCOCC2)c(OCC)cc1NC(=O)c1nn(CC)c(=O)c2ccccc12	/	1%	/	/	31%
COc1ccc(-c2ccc(-c3noc(C(C)C)n3)c(OC)n2)cc1	-49%	-4%	69	40*	55%
O=C(/C=C\Nc1cccc(F)c1)c1ccc2c(c1)OCO2	-63%	?	26	28*	-30%
CC(=O)c1cccc(NC(=O)c2cc(-c3ccco3)on2)c1	-16%	-14%	97*	35*	-21%
SMILES	NS1 inh	AmpC detergent	Shiga toxin inh	Cycloheximide cs	AmpC no deterg
COc1ccc(OCC(=O)Nc2nc3c(s2)CCCC3)cc1	-29%	5%	68*	36*	-30%
Cc1ccc2nc(-c3ccc(Cl)c(NC(=O)COc4ccc([N+](=O)[O-])cc4)c3)oc2c1	/	1%	/	/	/
Cc1sc(NC(=O)c2cccs2)c(C(N)=O)c1C	-47%	-14%	62	40*	-17%
CC(C)c1ccc(N(C(=O)c2ccco2)C(C(=O)NC2CCCC2)c2ccncc2)cc1 (configuration not stated)	-1%	-3%	73*	33*	42%
O=[N+]([O-])c1cccc(N/N=C/c2ccc(N3CCOCC3)cc2)c1	-82%	3%	80*	50*	-31%
Cc1c(CCOC(=O)c2cc([N+](=O)[O-])cc([N+](=O)[O-])c2)sc[n+]1CC(=O)c1ccc(Br)cc1	/	1%	29	7	133%
